USP30 block: inhibitors of human USP30 deubiquitinase; Q70CQ3; purified USP30, Ub-rhodamine cleavage fluorescence; inhibition, % at 25 µM; 47,000 compounds, 5.3% hits; AID 1645860
USP17 block: human USP17-like deubiquitinase inhibition. A8MUK1. purified USP17, Ub-rhodamine cleavage fluorescence, 3 h. inhibition, % at 50 µM. 47,000 compounds, 6.5% hits
Target sequence (A8MUK1 whole entry, looked up): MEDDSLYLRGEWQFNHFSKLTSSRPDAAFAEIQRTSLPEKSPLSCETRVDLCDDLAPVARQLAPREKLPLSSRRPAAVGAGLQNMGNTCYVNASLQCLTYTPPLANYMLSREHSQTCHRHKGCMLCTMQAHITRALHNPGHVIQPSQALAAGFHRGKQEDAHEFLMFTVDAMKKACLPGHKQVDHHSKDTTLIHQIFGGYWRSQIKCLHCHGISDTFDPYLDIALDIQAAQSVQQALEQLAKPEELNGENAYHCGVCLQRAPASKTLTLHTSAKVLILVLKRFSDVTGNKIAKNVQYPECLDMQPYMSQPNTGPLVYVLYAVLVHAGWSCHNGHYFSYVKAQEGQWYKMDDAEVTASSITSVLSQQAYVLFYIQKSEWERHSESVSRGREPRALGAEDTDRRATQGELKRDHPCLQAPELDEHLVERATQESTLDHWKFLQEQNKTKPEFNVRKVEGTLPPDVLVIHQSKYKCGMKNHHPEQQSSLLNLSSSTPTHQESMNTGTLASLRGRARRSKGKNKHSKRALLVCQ
* marks the source's active call; other numbers are inactive results; . = no result shown. Hits are enriched below; roughly 9.6% of the tested compounds scored in any of these assays. No stated cut-off is given here; in the data, active means inhibition above about 30%; inactive means the rest.

SMILES | USP30 block | USP17 block
COc1cccc(CNC(=O)C2Cn3ccnc3C3(CCN(CC(C)C)CC3)O2)c1 (stereo not drawn) | -4 | -29
O=C(CS(=O)(=O)c1cn(CC(=O)N2CCOCC2)c2ccccc12)Nc1cc(C(F)(F)F)ccc1Cl | 0 | 0
NS(=O)(=O)c1cccc(NC(=O)CNCC2CCCO2)c1 (stereo not drawn) | 0 | 1
O=C(Nc1ccc(F)cc1)c1cn(CC(O)c2ccc3c(c2)OCO3)nn1 (stereo not drawn) | 15 | 2
C[C@@H](C(=O)N1CCN(c2ccc(F)cc2)CC1)n1c(=O)[nH]c2ccccc2c1=O | 24 | 1
Cc1cc(N2CC(C)OC2=O)nc(C2CCN(C(=O)OC(C)(C)C)CC2)n1 (stereo not drawn) | 35* | 12
O=C(CCc1nnc2ccc(N3CCCC3)nn12)NCCc1c[nH]c2ccccc12 | -10 | 0
CSc1cc(-c2nccs2)[nH]n1 | 22 | 7
CCCC(O)CCCCCCCc1cc(O)cc(O)c1C(=O)OC(CCC)CCCCCCCc1cc(O)cc(O)c1 (stereo not drawn) | 20 | 91*
C/C=C/C=C/CCc1c(O)cc(CC=C(C)C)c(O)c1C=O | -51 | 45*
COc1c(C(O)CC(C)C)ccc(Oc2c(O)cc(C)cc2C=O)c1C(=O)O (stereo not drawn) | 10 | 44*
c1ccc(-c2nc(-c3nnn(-c4ccccc4)c3-c3ccncc3)no2)cc1 | 10 | 51*
COc1ccc(-c2noc(-c3ccc(OCC(=O)NCc4ccccc4OC)cc3)n2)cc1 | -36 | 0
COc1ccc(CCNC(=O)CCCn2c(=O)c3ccccc3n(Cc3cccc([N+](=O)[O-])c3)c2=O)cc1OC | -1 | 0
Cc1nc(C(N)=O)c2[nH]c(=O)n(C3CCCCC3)c2n1 | -97 | -18
COC(=O)c1cc(-c2ccccc2)sc1NC(=O)c1cccc(OC)c1 | -60 | -14
Cc1c(C(=O)Nc2cccc(F)c2)nnn1-c1cccc2c1CCN(C(=O)NC(C)C)C2 | 11 | 12
COc1ccc(C(=O)CSc2ccc3nnc(-c4cccc(F)c4)n3n2)cc1 | -31 | -13
Cc1cc(-c2ncc(C)[nH]2)nc(CC2CCN(C(=O)C3CCN(C)CC3)CC2)n1 | -10 | -12
CC(C)CCNC(=O)c1cccc(-c2cnc(NC3CCCCC3)nc2)c1 | 32* | 15
O=C(NC1CCCCC1)C1CCCN(S(=O)(=O)c2cccnc2)C1 (stereo not drawn) | 16 | 8
CC(=O)Nc1c2sscc-2[nH]c1=O | 70* | -20
CN(C)c1ncc(-c2ccccc2)c(C2CCCNC2)n1 (stereo not drawn) | -1 | -3
CC1CN(C(=O)c2cccn(Cc3c(Cl)cccc3Cl)c2=O)CC(C)O1 (stereo not drawn) | 17 | 0
O=C1CN(Cc2ccccc2)S(=O)(=O)c2ccccc2N1Cc1ccccc1F | 17 | -6
SMILES | USP30 block | USP17 block
CCOc1ccccc1C(=O)Nc1ccc(-c2nccs2)cc1 | 31* | 13
COc1ccc(CNC(=O)c2ccc(CNS(=O)(=O)c3ccc(NC(C)=O)cc3)cc2)cc1 | 37* | 41*
CCOc1ccc2[nH]c(=O)c(CN(C(=O)c3cccs3)C3CCCC3)cc2c1 | 7 | 66*
COc1cccc(NC(=O)CN2C(=O)c3cccnc3Sc3ccccc32)c1 | -39 | -21
O=C(Nc1nnc(C2CC2)s1)c1ccc(OCC2CCCO2)cc1 (stereo not drawn) | -9 | 64*
COc1ccc(Cl)cc1C(=O)OCC(=O)Nc1ccc2c(c1)OCO2 | -33 | 14
O=C(C(Sc1ccccc1)c1ccccc1)N1CCN(c2cccc(C(F)(F)F)c2)CC1 (stereo not drawn) | 31* | .
COc1cccc(-c2nc(C(N)=O)c3[nH]c(=O)n(-c4cccc(Cl)c4)c3n2)c1OC | -110 | 51*
COc1ccccc1CC1C(=O)Nc2ccccc21 (stereo not drawn) | 22 | 12
O=C(c1ccc(O)cc1)N1CC[C@@H]2CN(C(=O)c3ccccc3)[C@@H]2C1 | -4 | -3
CO[C@H]1CC=C2C(=O)c3c(cc(C)c(-c4c(C)cc5c(c4O)C(=O)C4=CC[C@H](OC)[C@@H](O)[C@]4(C)O5)c3O)O[C@@]2(C)[C@@H]1O | 1 | -4
CNc1ncnc(SC(C)C)c1[N+](=O)[O-] | 9 | -34
Cc1noc(-c2ccc(CSc3nc4ccccc4o3)cc2)n1 | -8 | -1
O=S(=O)(CCSc1ccc(Cl)cc1)c1ccc(OC(F)(F)F)cc1 | 4 | 5
CC(=O)N1CC2(CCN(C(=O)c3cccnc3)CC2)Nc2ccccc21 | -3 | 0
CCc1nnc(-c2[nH]c(C)c(S(=O)(=O)NC3CCCCCC3)c2C)o1 | 2 | -3
CC1CCC(NC(=O)c2ccccc2N2C(=O)N3CCc4c([nH]c5ccccc45)[C@@]3(C)C2=O)CC1 (stereo partly drawn) | -9 | 5
O=C(c1ccc(Cn2c(=O)[nH]c3ccccc3c2=O)cc1)N1CCN(c2ccc(F)cc2)CC1 | 48* | 10
COc1ccc(C(=O)NCc2noc(C3CCCCC3)n2)cc1C#N | -3 | -14
Cc1ccc(-c2nnn(CC(=O)N(c3ccccc3C)C(C(=O)NC3CCCC3)c3ccncc3)n2)o1 (stereo not drawn) | -207 | 41*
Cc1c(CCC(=O)N2CC[C@@]3(O)CCCC[C@H]3C2)c(=O)oc2cc(OCc3ccc(F)cc3F)ccc12 | 35* | .
CNc1nc2c(c(=O)n1Cc1ccccc1)CN(C(=O)Nc1ccccc1)CC2 | 3 | 0
c1cncc(-c2nc(NC3CC3)c3c4c(sc3n2)CCCC4)c1 | -8 | 0
O=C(Nc1ccccc1C(F)(F)F)C1CN(C(=O)c2ccc3c(c2)OCO3)C1 | 12 | 7
CC(Oc1ccccc1)C(=O)NC1CCCc2ccccc21 (stereo not drawn) | 0 | 19
SMILES | USP30 block | USP17 block
O=C(NCCCN1CCOCC1)c1cc(-c2ccccc2Cl)nc2ccccc12 | 16 | -5
N#Cc1cc2c(nc1SCC(=O)NC1CCCCC1)CCCC2 | -17 | -7
CCCc1cc(C2CCCN2C(=O)c2cc(-c3ccccc3)no2)no1 (stereo not drawn) | 32* | 20
Cc1ccccc1C1CC(=O)Nc2c1c(C)nn2-c1ccc2nnc(C)n2n1 (stereo not drawn) | 29 | 11
O=C(CNC(=O)c1ccc2c(c1)OCO2)Nc1nc2ccccc2[nH]1 | 3 | -1
Cc1c(C)n(-c2ccccc2)c2ncn(CC(=O)NCCCc3ccccc3)c(=O)c12 | -1 | 70*
Cc1ccc(NC(=O)CSc2nncc3ccccc23)cc1 | 3 | 25
CN(C)c1cc(-n2cnc(C(=O)NCc3ccc(Cl)cc3)c2)ncn1 | 21 | 13
CC1Cc2ccccc2N1S(=O)(=O)c1cccc(C(=O)NCc2cccc(Cl)c2)c1 (stereo not drawn) | 10 | 0
CCC(C)C1C(=O)N2NCCCC2C(=O)N2NCCCC2C(=O)N(C)C(Cc2ccccc2)C(=O)N2CCCC2C(=O)NC(Cc2ccccc2)C(=O)N1O (stereo not drawn) | 26 | 6
COc1ccc(CNC(=O)CCn2c(=O)c3sccc3n(Cc3ccccc3C#N)c2=O)cc1 | 56* | 55*
COc1ccc(CCNC(=O)Cn2c(=O)n(CCCC(=O)NC3CCCC3)c(=O)c3cc(Cl)ccc32)cc1OC | 37* | 18
COC(=O)c1cc(S(=O)(=O)NCCc2ccc(Cl)cc2)cn1C | -13 | -24
Cc1cccc(C(=O)NC(c2ccccc2)c2cccnc2)c1 (stereo not drawn) | 3 | -11
CCc1nn2c(S(=O)(=O)N3CCN(c4ccccc4)CC3)c(C)nc2s1 | 39* | 6
O=C(CC1CCCC1)Nc1cc(F)c2nc(N3CCOCC3)ccc2c1 | -35 | 21
O=C(c1cnn2cccnc12)N1CCC(c2ccn3nccc3n2)CC1 | 33* | 18
COc1ccc(C2C3=C(CC(c4ccc(C)cc4)CC3=O)Nc3ccccc3N2C(=O)c2ccccc2)cc1 (stereo not drawn) | 12 | 23
CN1C(=O)COc2cc(-c3noc(C(=O)NC4CCCCCC4)n3)ccc21 | 56* | 7
CC(C)(C)c1ccc(N=C2C(=O)N(Cc3ccccc3)c3ccccc32)cc1 | 23 | 2

Screens from PubChem.
